Bioassay records (PubChem)
Shown are actives, neighbours in structure and some others; about 6.2% of the full set was active somewhere.
HCMV inh = human cytomegalovirus inhibition; HFF cells, HCMV-luciferase reporter, 72 h; stronger effect = lower value; activity change, negative = inhibition, % at 57.5 µM; AID 1259415; actives 4.5% (n = 410,000); in the data active means activity change below about -60%; inconclusive means no clear call, values can overlap the other calls; inactive means above about -39%
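HFF cells seeded 16 h at 37C, treated with compounds, infected with luciferase-reporter HCMV at MOI 1 PFU/cell; luciferase read at 72 h post infection, normalized to buffer-only and Salinomycin controls.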
Lassa entry inh = Lassa virus entry inhibition; Potency, µM (doses to about 37.9 µM), for the others: at the highest dose activity change, negative = inhibition, most hits filed as inhibitors; Lassa virus pseudotype entry inhibition, cell reporter; actives 1.2% (n = 300,000); calls by dose curve; tested in HEK293 cells; further: potency means the concentration at half of the fitted maximal effect; nearly all actives have a fitted effect of over 50% in size
FMDV inh = foot and mouth disease virus antiviral activity. FMDV antiviral cell-based qHTS. Potency, µM (top dose mostly 57.9 µM), without a hit: at the top dose activity change, negative = inhibition, usual class: inhibitors. actives 1.2% (n = 410,000). AID 1159524; calls by dose curve; tested in HEK293T cells; further: read-out not given here; potency means the concentration at half of the fitted maximal effect; nearly all actives have a fitted effect of over 45% in size
Marburg entry inh = Marburg virus entry inhibition. Potency, µM (series often up to 37.8 µM), for the others: at the highest dose activity change, negative = inhibition, actives largely listed as inhibitors. Marburg virus pseudotyped entry inhibition, cell reporter. actives 1.8% (n = 300,000); calls by dose curve; tested in HEK293 cells; further: potency means the concentration at half of the fitted maximal effect
The depositor's hits bear a star; u = inconclusive; x = no result given; [ ] = remark or other dose. On the % scale 0 is the no-effect control and ±100 the full control effect.

SMILES	HCMV inh	Lassa entry inh	FMDV inh	Marburg entry inh
Cc1cc2ccccn2c1C(=O)c1cc([N+](=O)[O-])cc([N+](=O)[O-])c1	u	-9%	u	-11%[46.1 µM]
NC(=O)c1nsc(C(=O)N(c2ccccc2)C(C(=O)NC2CCCC2)c2ccc3ncccc3c2)c1N (stereo not drawn)	u	x	u	-26%[46.1 µM]
Cc1ccc(NC(=O)c2cc(S(=O)(=O)NCCC3=CCCCC3)ccc2F)cc1	-84*	u	-21%	u
O=C(O)c1ccc(-c2cccc([N+](=O)[O-])c2)o1	-30	x	-5%	x
Cc1ccc(C)c(N=Nc2ccc(O)c3ncccc23)c1	-84*	x	u	x
COC(=O)c1ccc(NC(=O)c2ccc(N(C)S(C)(=O)=O)cc2)cc1	-30	-18%	x	u
CC(=O)O[C@]1(C(C)=O)CC[C@H]2[C@@H]3C=C(Cl)C4=CC(=O)CC[C@]4(C)[C@H]3CC[C@@]21C	u	-1%	u	-31%
O=C(COC(=O)/C=C/c1ccc(F)cc1)Nc1cc(C(F)(F)F)ccc1N1CCOCC1	12	11%[46.1 µM]	-13%	-13%[46.1 µM]
Cc1cc(C)n(-c2ccc(C(=O)Nc3cc(S(=O)(=O)N(C)C)ccc3Cl)cc2)n1	u	u	28µM*	u
O=C(CN1C(=O)/C(=C/c2cccc(Br)c2)SC1=S)NCCCN1CCOCC1	-18	-13%	16%	-1%
CC(=O)Nc1cccc(C(=O)/C=C/c2ccc(N(C)C)cc2)c1	30	-10%	26%	4%
O=C1OCc2ccc(NC(=O)c3c(F)cccc3Cl)cc21	-85*	1%[46.1 µM]	29%	u
CC(=O)Nc1ccc(N(C(=O)Cc2c[nH]c3ccccc23)C(C(=O)NC2CCCCC2)c2ccco2)cc1 (stereo not drawn)	u	5.8µM*	10%	-16%
COc1ccccc1N1CCN(S(=O)(=O)c2cc(C(=O)Nc3ccc(Oc4ccccc4)cc3)ccc2F)CC1	-67*	u	u	x
CCCCCc1ccc(-c2cn(CCc3c[nH]c4ccccc34)nn2)cc1	-61*	x	-23%	x
OC1CC2CCC(C1)N2CCCN1c2ccccc2Sc2ccc(Cl)cc21 (stereo not drawn)	-65*	-14%[46.1 µM]	-22%	u
CCOC(=O)c1c(CSc2ccccc2)n(C)c2cc(Br)c(OCC(O)CNC(CO)(CO)CO)cc12 (stereo not drawn)	-63*	u	-15%	u
CC(Oc1ccc(Cl)cc1Cl)c1nc(-c2ccc(NC(=O)c3ccco3)cc2)no1 (stereo not drawn)	-93*	u	-20%	u
O=C(NCCc1ccc(Cl)cc1)Nc1cccc(Cl)c1	-11	u	-7%	u
CCOC(=O)c1cc(C)n(CC2CCC(C(=O)Nc3ccccc3OC)CC2)c1C (stereo not drawn)	-30	-1%[46.1 µM]	-24%	x
O=C(CSc1nnnn1C1CCCCC1)NCc1cccs1	-23	x	16%	x
O=C(NCCSc1ccccc1)c1ccc(CN2CCOCC2)cc1	8	x	42%	x
OC(CNCCc1ccc(C(F)(F)F)cc1)COc1cccc2ccccc12 (stereo not drawn)	-12	u	u	u
O=S(=O)(Nc1cc(Sc2cccc3cccnc23)c(O)c2ccccc12)c1ccccc1	-100*	18µM*	x	u
C1=C2C[N+]3(CCCC3)CC2Cc2ccc3ccccc3c21 (stereo not drawn)	-65*	0%	-16%	u
SMILES	HCMV inh	Lassa entry inh	FMDV inh	Marburg entry inh
Cc1ccc(OCC(=O)O/N=C(\N)Cc2ccc(Cl)cc2)cc1	34	11%	4%	2%
Cc1ccc(/C=C/C(=O)c2ccc(O)cc2)cc1	-7	8.9µM*	12%	u
CCn1c(=O)cc(OCC(=O)N2CCN(c3ccc(OC)cc3)CC2)c2ccccc21	-95*	u	-23%	-20%[46.1 µM]
CCN1/C(=C/c2ccc3cccc(C)c3[n+]2CC)Sc2ccccc21	-104*	6.5µM*	7.9µM*	2.6µM*
Cc1cc(=O)[nH]c(SCC(=O)Nc2ccc3c(c2)CCC3)c1C#N	-77*	x	19%	x
Cn1c(=O)n(CCc2ccccc2)c(=O)c2c1nc1n2CCCN1CCc1ccccc1	-3	u	u	u
CC1(C)CC(=O)C(N=Nc2cc(C(F)(F)F)ccc2Cl)=C(O)C1	-62*	x	-5%	x
OC(CN1CCN(Cc2ccc3c(c2)OCO3)CC1)c1c[nH]c2ccccc12 (stereo not drawn)	-88*	u	0%	-28%
O=C(COC(=O)c1ccccc1Cc1ccccc1)Nc1ccc(SC(F)F)cc1	45	u	27%	u
Cc1[nH]c2ccccc2c1/C=N/n1cnnc1	25	15%	-14%	5%
Cc1ccc(C)c(NC(=O)c2ccc3c(c2)N(Cc2ccc(F)cc2)C(=O)CS3=O)c1 (stereo not drawn)	u	u	-19%	2.6µM*
